L3MBTL1 block = L3MBTL1 (human) inhibition; Q9Y468; AlphaScreen L3MBTL1–H3K9me1 peptide binding; Potency, µM (titrated, usually from 57.1 µM), for inactives: at the top dose activity, negative = inhibition, usual class: inhibitors; 230,000 tested, 0.66% active; further: on the % scale 0 is the no-effect control and ±100 the full control effect; nearly all actives have a fitted effect of over 60% in size
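AlphaScreen proximity signal between nickel-chelate acceptor and streptavidin donor beads (final 10 ug/mL) reports binding of 50 nM L3MBTL1 to 75 nM biotin-H3 K9me1 peptide; complex incubated with compounds 30 min at room temperature; cefsulodin titration as control.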
HP1b binding inh = inhibitors of HP1-beta chromodomain binding to methylated histone tails | P83916 | AlphaScreen HP1-beta / biotin-H3K9me3 peptide binding | AID 540317 | 390,000 tested, 0.56% active | Potency, µM (highest dose often 114 µM), without a hit: at the highest dose activity change, negative = inhibition, hits mostly inhibitors; further: nearly all actives have a fitted effect of over 70% in size
Target sequence (P83916 whole entry, looked up): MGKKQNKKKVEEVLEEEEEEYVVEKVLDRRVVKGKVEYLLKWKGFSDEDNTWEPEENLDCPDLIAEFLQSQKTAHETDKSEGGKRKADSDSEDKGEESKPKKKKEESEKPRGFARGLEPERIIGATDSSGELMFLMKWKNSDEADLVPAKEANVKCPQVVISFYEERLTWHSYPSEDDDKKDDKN
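AlphaScreen: HP1-beta (50 nM) preformed 30 min with biotin-H3(1-18)K9me3 peptide (50 nM) in PBS pH 7.4, 0.01% Tween-20. Compound added for 30 min at RT, then streptavidin donor/nickel chelate acceptor beads (10 ug/mL) for 30 min.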
JMJD2A Tudor = JMJD2A Tudor domain (human) inhibition; O75164; AID 504339; 390,000 tested, 4.4% active; AlphaScreen JMJD2A-Tudor / H3K4me3 peptide binding; Potency, µM (highest dose often 114 µM), for the others: at the top dose activity change, negative = inhibition, most hits filed as inhibitors; further: on the % scale 0 is the no-effect control and ±100 the full control effect; nearly all actives have a fitted effect of over 50% in size
BAZ2B inh = blocks human BAZ2B; AlphaScreen BAZ2B-H3K14Ac peptide displacement; Potency, µM (doses to about 114 µM), without a hit: at the highest dose activity change, negative = inhibition, most hits filed as inhibitors; 360,000 tested, 4.4% active; further: on the % scale 0 is the no-effect control and ±100 the full control effect; nearly all actives have a fitted effect of over 60% in size
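In this displacement format the biotinylated H3(5-23) peptide acetylated at Lys14 serves as ligand at 50 nM, with BAZ2B at 50 nM in PBS pH 7.4 containing 0.01% Tween-20. Donor and acceptor beads are 10 ug/mL final.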
G9a block = G9a (human) methyltransferase inhibition. G9a H3K9 monomethylation, AlphaScreen, 2 h. 350,000 tested, 8.8% active. Potency, µM (titrated, usually from 102 µM), for inactives: at the top dose activity, negative = inhibition, actives largely listed as inhibitors; further: on the % scale 0 is the no-effect control and ±100 the full control effect; nearly all actives have a fitted effect of over 75% in size
Target sequence (Q96KQ7 913-1193 limits assumed): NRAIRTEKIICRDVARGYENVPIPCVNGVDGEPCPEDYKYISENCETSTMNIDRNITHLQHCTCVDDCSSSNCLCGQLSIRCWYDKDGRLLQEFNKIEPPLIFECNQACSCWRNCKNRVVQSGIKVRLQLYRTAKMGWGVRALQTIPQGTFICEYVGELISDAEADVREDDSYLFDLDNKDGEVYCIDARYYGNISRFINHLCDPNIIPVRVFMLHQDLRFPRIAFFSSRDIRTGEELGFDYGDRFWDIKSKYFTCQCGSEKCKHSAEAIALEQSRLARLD
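AlphaScreen detection with an anti-monomethyl H3K9 antibody quantified product after a 2 h room-temperature reaction containing 500 nM biotinylated H3K9 peptide, 20 µM SAM and 20 nM enzyme, which had been preincubated 15 min with compound.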
Starred values were filed as active, the others as inactive; ? = inconclusive; · = not tested or not shown; [ ] = dose if it differs, or a comment. Only some compounds are listed: those with a hit (about 11% of all), similar ones and a draw of the others. The call rests on the fitted dose curve; in most records, active means well fitted inhibition curve with a large enough effect; inconclusive means small, poorly fitted or top-dose-only effect; inactive means no such curve, though single readings can be large or run the other way. Potency means the concentration at half of the fitted maximal effect.

SMILES	L3MBTL1 block	HP1b binding inh	JMJD2A Tudor	BAZ2B inh	G9a block
Cc1cc(=O)oc2cc(OCC(=O)Nc3c(C)n(C)n(-c4ccccc4)c3=O)c(Cl)cc12	5%	25%	-3%	79µM*	-7%
C=CC[n+]1c(-c2ccc(OC)cc2)csc1NNC(=O)Nc1ccccc1	·	-34%	50µM*	10µM*	14µM*
CCCCn1c(N)c(N(CC)C(=O)c2ccc(C#N)cc2)c(=O)[nH]c1=O	·	32%	-2%	2%	50µM*
CC(C)c1ccc(NS(=O)(=O)c2ccc3[nH]c(=O)ccc3c2)cc1	·	13%	?	?	-54%[59 µM]
COc1ccccc1C1=Nn2c(nnc2-c2ccccc2OC)SC1	·	·	-8%	·	·
NC(=O)[C@@H]1CCCCNc2c(F)cc([N+](=O)[O-])cc2C(=O)N[C@@H](CC(=O)O)C(=O)NCC(=O)N1	8%	53%	-6%	-4%	?
N#Cc1c([N+](=O)[O-])cc([N+](=O)[O-])cc1S(=O)(=O)Cc1ccccc1	-10%	-38%	79µM*	?	?
CC1CCc2nc3ccc(S(=O)(=O)N4CCC(C(=O)O)CC4)cc3c(C(=O)O)c2C1 (stereo not given)	-3%	38%	?	?	32µM*
CCN(CC)c1ccc(S(=O)(=O)N2CCOCC2)cc1NC(=O)CSc1nncn1C	1%	31%	-19%	13%	?
CCOC(=O)Cn1c(CCC(=O)O)ccc1-c1ccc(F)cc1	-4%	-8%	?	-10%	?
CN(CCOC(=O)c1cccc(Br)c1)C(C)(C)C	·	12%	-23%	-7%	?
CCOc1ccc(C(=O)N2CC(=O)Nc3ccc(F)cc3C2c2ccc(F)cc2)cc1 (stereo not given)	·	22%	-16%	-1%	4%[59 µM]
CCN(CC)S(=O)(=O)c1ccc(O)c(NC(=O)c2ccc(N3CCOCC3)c([N+](=O)[O-])c2)c1	2%	?	-19%	-3%	7.1µM*
Cc1ccc(Nc2nc(N)nc(CN3CCN(Cc4ccc5c(c4)OCO5)CC3)n2)c(C)c1	-11%	?	-33%[57.1 µM]	56µM*	3%
S=C(NN=C1C2CC3CC(C2)CC1C3)Nc1ccccc1	·	?	50µM*	?	?
CCN1CCN(Cc2c(O)ccc3c2O/C(=C\c2ccc(C)cc2)C3=O)CC1	5%	35%	-14%	?	-11%
N[C@@H](CCS(=O)O)C(=O)O	·	·	·	·	38%[59 µM]
O=C1C(=C(I)I)c2ccccc2-c2ccccc21	·	56µM*	25µM*	·	·
CC(=O)Nc1cccc(N=NN2CCCCC2)c1	5%	4%	-19%	-28%	22µM*
Cc1cccnc1NC(=O)CCCc1c[nH]c2ccccc12	·	40%	-17%	?	22%
Cc1cnc2c3c(cc(Cl)c2c1)-c1ccccc1S(=O)(=O)N3	·	-17%	20µM*	·	·
CCOC(=O)C1(CC2CCCCO2)CCN(S(=O)(=O)c2c(C)nn(C)c2C)CC1 (stereo not given)	12%	10%	-14%	-6%	·
CN(C)CCN(C(=O)c1ccc(S(=O)(=O)N(C)c2ccccc2)cc1)c1nc2cc3c(cc2s1)OCO3	·	-14%	?	40µM*	35µM*
CCCOc1ccc(N2C(=O)CC(SCCc3nc4ccccc4[nH]3)C2=O)cc1 (stereo not given)	4%	54%	-19%	-14%	-4%
CC(C)c1cnc2c(c1SCc1cccc(F)c1)c(=O)n(C)c(=O)n2C	·	31%[57 µM]	11%	9%	-41%[59 µM]
SMILES	L3MBTL1 block	HP1b binding inh	JMJD2A Tudor	BAZ2B inh	G9a block
O=C(Cn1c2ccccc2c(=O)c2ccccc21)Nc1cccc(F)c1	8%	6%	16µM*	-7%	13%
CCOC(=O)c1[nH]c(=S)n(Cc2ccccc2)c1C(=O)OCC	·	?	3.2µM*	·	·
COc1ccc(N2CCN(CCCNC(=O)c3c(C)nn(-c4ccc(F)cc4)c3-n3cccc3)CC2)cc1	·	-11%	?	50µM*	4.5µM*
S=c1[nH]nc(C2CCCCC2)n1/N=C/C=C/c1ccccc1	-13%	-34%	79µM*	?	10µM*
CNC1=C(N(C(C)=O)c2ccc(Br)cc2)C(=O)c2ccccc2C1=O	-10%	-10%	-23%	?	?
Nc1ccc(C(=O)OCC(=O)N2CCc3ccccc3C2)cc1[N+](=O)[O-]	-5%	1%	-32%	-33%	-48%[59 µM]
CC(C)Sc1nnc(NC(=O)c2ccco2)s1	·	52%	-7%	-24%	25µM*

Source: PubChem BioAssay
